Among all 370,000 compounds or so, about 2,600 (0.7%) were called active. For the sample, actives were picked, then their nearest neighbours and some compounds at random. A number with no mark means an inactive call.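 How the source made its calls: active means inhibition above a cutoff: mean of compounds within the control limits plus 3 SD of those (cut at about 17% in these data); inactive means the rest.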
target: Sialate O-acetylesterase (Homo sapiens) (UniProt Q9HAT2); assay: human SIAE inhibitors, primary screen, biochemical, fluorescence polarization, FP-Rh probe, 1536-well HTS (AID 1053197); details: SIAE FP-Rh probe binding, at 9.66 µM, stronger effect = higher value;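 further: 0% = plate median of compound wells and 100% = probe without SIAE protein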
Sequence (Q9HAT2 whole entry, looked up): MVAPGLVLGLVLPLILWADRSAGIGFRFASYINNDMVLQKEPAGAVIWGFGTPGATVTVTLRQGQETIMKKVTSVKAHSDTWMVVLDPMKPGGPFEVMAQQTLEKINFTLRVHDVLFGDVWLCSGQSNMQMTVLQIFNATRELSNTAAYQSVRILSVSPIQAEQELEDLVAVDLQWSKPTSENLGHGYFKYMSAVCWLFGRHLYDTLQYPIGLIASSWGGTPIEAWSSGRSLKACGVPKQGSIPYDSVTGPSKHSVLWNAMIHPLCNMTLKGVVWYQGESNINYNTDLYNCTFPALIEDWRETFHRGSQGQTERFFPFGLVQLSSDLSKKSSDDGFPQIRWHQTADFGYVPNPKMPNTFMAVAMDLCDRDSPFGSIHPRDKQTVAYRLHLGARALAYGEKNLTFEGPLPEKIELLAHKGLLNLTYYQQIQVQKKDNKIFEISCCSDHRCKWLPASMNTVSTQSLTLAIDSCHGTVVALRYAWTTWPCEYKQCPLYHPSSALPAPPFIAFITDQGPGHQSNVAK

| Structure (SMILES) | inhibition |
| --- | --- |
| C=CCN1C(=O)[C@H](CC(=O)NCCCN2CCCC2=O)[C@@]2(C(=O)OCC)CCCC=C12 | 4.17% |
| CCC[C@H]1C(=O)CC[C@@]23CCCN2C(=O)CCC[C@@H]13 | -0.79% |
| O=C(Nc1ccccc1)N1CCN(Cc2nc3ccccc3c(=O)[nH]2)CC1 | 12.6% |
| COC(=O)[C@H](C(C)C)N(CCCc1cn(Cc2ccccc2)nn1)S(=O)(=O)c1ccc(F)cc1Br | -3.32% |
| C=C(C)C#CC(Cc1ccccc1)NCC1CC1 (centres undefined) | 4.41% |
| c1csc(-c2nnc(SCc3nc4ccccc4[nH]3)o2)c1 | -0.76% |
| C=CCOC/C=C/C#CCN(CC=C)Cc1ccc(OC)cc1OC | -0.76% |
| COc1ccc(CSc2nnc(-c3cccc(C)c3)n2C)cc1 | 4.99% |
| CCOC(=O)N1CCN(C(=O)C[C@H]2C[C@@]3(C(=O)OC)C(=C[C@H](C(C)(C)C)O[C@@H]3C)N(Cc3ccc(Cl)cc3Cl)C2=O)CC1 | 4.46% |
| Cc1ccnc(NS(=O)(=O)c2ccc(NC(=O)c3ccc(S(=O)(=O)N(C)C)cc3)cc2)n1 | -1.59% |
| O=C(OC12CCCN(C1)/C(=C/c1cccnc1)C2)C1CCCC1 (centres undefined) | 9.64% |
| CCOc1cccc(-c2nnc(SCC(=O)NC3CC3)n2C)c1 | -3.03% |
| CC(C)c1cc(C(=O)N/N=C/c2ccoc2)c(O)c(C(C)C)c1 | -13.5% |
| CC(=O)Nc1cccc([N+](=O)[O-])c1 | 19.3% (active) |
| CCOc1ccc(Nc2nc(Cc3nnc(SCC(=O)c4ccc(C)cc4)o3)cs2)cc1 | 18.2% (active) |
| CC(=O)Nc1cnc(-c2ccc(O)cc2C)cn1 | 1.05% |
| Cc1ccc(C(=O)CCC(=O)N(C)CC(=O)Nc2c(Cl)cccc2Cl)cc1 | 4.52% |
| CC(=O)Nc1ccc(OC[C@@H](O)CN2CCC(C(O)(c3ccccc3)c3ccccc3)CC2)cc1 | -6.43% |
| O=C(CSc1nc2ccccc2nc1N1CCCCC1)N1CCN(S(=O)(=O)c2cccc([N+](=O)[O-])c2)CC1 | 1.34% |
| CCC1C(=O)NCCN1C(=O)c1ccc2nc(Cc3ccc(OC)cc3)oc2c1 (centres undefined) | -0.21% |
| CCN(CC)CCCC(C)n1c2nc(=O)[nH]c(=O)c-2nc2cc(Cl)ccc21 (centres undefined) | 29.6% (active) |

| Structure (SMILES) | inhibition |
| --- | --- |
| O=C1CCN(C(=S)NCCc2ccccc2)CC1 | 17.5% (active) |
| CCCCNC(=O)C[C@H]1C(=O)N(Cc2ccc(OC)cc2)C2=CCCC[C@@]21C(=O)OCC | -2.41% |
| COc1cc(/C=N\Nc2nc(-c3cccs3)c(NC(C)=O)s2)ccc1O | 18.3% (active) |
| CCOc1ccc2nc(NC(=O)CSc3nc4c(c(=O)n(C)c(=O)n4C)n3CC)sc2c1 | -3.15% |
| O=C(CCl)NC1CCCCN(Cc2cccc(C(F)(F)F)c2)C1=O (centres undefined) | 1.33% |
| O=C(CSc1ccc(-c2ccco2)nn1)Nc1cccc(F)c1 | 17.1% (active) |
| COC(=O)[C@]12C[C@H](CC(=O)NCCCN3CCCC3=O)C(=O)N(CCc3ccc(OC)c(OC)c3)C1=C[C@H](COCc1ccccc1)O[C@@H]2C | -1.06% |
| CNC(=S)N/N=C/c1cn(Cc2ccc(C)cc2)c2ccccc12 | 18.3% (active) |
| Nn1c(SCC(=O)Nc2ccc(S(N)(=O)=O)cc2)nnc1-c1n[nH]c2c1CCC2 | -5.56% |
| N#CC(C(N)=O)=C1CCC2(CC1)OCCCCO2 | -1.29% |
| NC(=O)Cc1ccc2sc(-c3ccccc3)nc2c1 | 5.29% |
| O=C(Nc1cc(F)cc(F)c1)OC1CCC12CCC(c1ccccc1)CC2 (centres undefined) | -17% |
| Cn1c(NN)nc2sc3c(c2c1=O)CCC3 | 41.8% (active) |
| O=C(NC1CCCCN(Cc2ccc(Cl)cc2)C1=O)c1ccc(Br)cc1 (centres undefined) | -3.06% |
| O=C(N/N=C/c1ccc(O)c2ccccc12)c1cccnc1 | 18.7% (active) |
| COc1ccc(S[C@]2(C(=O)N(C)C)CC(=O)N(c3ccc(OC)cc3)[C@@H]2c2ccc(OC)cc2)cc1 | -0.86% |
| CN(Cc1ccc(C(F)(F)F)cc1)C(=O)[C@H]1O[C@@H](n2cnc3c(N)ncnc32)[C@H](O)[C@@H]1O | 81.3% (active) |
| COc1ccc2[nH]cc(CCN3C(=O)c4ccc(C(=O)O)cc4C3=O)c2c1 | 11.4% |
| CC(=N\NC(=O)c1cc(Br)ccc1O)/C(=N/O)C(=O)Nc1ccccc1 | 9.77% |
| O=C(CSc1ccc(-c2ccc(F)cc2)nn1)Nc1ccc2c(c1)OCCO2 | 9.37% |
| COc1ccc(CSc2nnc(SCC(=O)Nc3ccccc3C(F)(F)F)s2)cc1 | 2.74% |

| Structure (SMILES) | inhibition |
| --- | --- |
| O=S1(=O)c2c(cccc2N2CC[C@H](O)C2)O[C@@H]2CCN1C2 | 6.21% |
| CCOC(=O)C1CCN(C(=O)C(C)(C)NC(=O)Nc2ccc(F)c(F)c2)CC1 | 0.69% |
| S=C(Nc1ccc(Br)cc1Cl)NC1CCN(Cc2ccccc2)CC1 | 5.25% |
| CCOC(=O)c1cc2cc(-c3c(C(=O)OCC)oc4cc(O)cc(O)c4c3=O)ccc2o1 | 17.1% |
| COC(=O)[C@]1(C#N)CC(=O)N(CC2CCCCC2)[C@@H]1c1ccccc1 | 2.31% |
| Cc1ccc(C)c(NC(=O)NNC(=O)c2ccc3ccccc3c2O)c1 | 13.1% |
| O=C(Nc1cccc(Cl)c1N1CCOCC1)c1cccnc1 | -7.61% |
| CCCC[C@H]1C2CC(OC(=O)NCc3ccccc3)C(C2)[C@H]2CCCCN21 (some centres undefined) | -0.4% |
| Oc1ccccc1C1=NN(c2ccccc2)C(c2ccccc2)C1 (centres undefined) | 20.5% (active) |
| Cc1cc(C)cc(NC(=S)NCCCN2CCOCC2)c1 | -2% |
| CC(=O)OCCN1CCCC12CCC(c1ccccc1)CC2 (centres undefined) | -7.94% |
| O=C(c1cccnc1)N1CCN(S(=O)(=O)c2cccs2)CC1 | 4.01% |
| COCCNC(=O)c1cc2c(Br)ccc(Br)c2nc1N | -3.42% |
| O=C(CSc1nnc(-c2ccccn2)n1-c1ccccc1)Nc1ccc2cn[nH]c2c1 | 1.79% |
| C#CCNC(=O)C[C@H]1C[C@@]2(C(=O)OC)C(=C[C@H](C(C)C)O[C@@H]2C2CC2)N(Cc2ccco2)C1=O | 4.68% |
| CC(NS(=O)(=O)c1ccc(Cl)cc1)C(=O)Nc1ccc2c(c1)OCCO2 (centres undefined) | 17.1% (active) |
| CC(C)CNC(=O)OCc1cn(Cc2ccc(F)cc2)nn1 | -8.33% |
| Cc1ccc(O)c(NC(=O)c2cc(-c3ccco3)on2)c1 | 3.18% |
| COc1cc(/C=C(\C#N)C(=O)Nc2ccc3ccccc3c2)c([N+](=O)[O-])cc1OC | -1.47% |
| CCOC(=O)C1=C(C)NC2=C(C(=O)CC(C)(C)C2)C1c1ccc2c(c1)OCO2 (centres undefined) | -1.17% |
| Cc1ccc(-n2c(SCC(=O)Nc3ccc(S(=O)(=O)Nc4nccs4)cc3)nnc2-c2cccnc2)cc1 | -10.3% |

| Structure (SMILES) | inhibition |
| --- | --- |
| CC(=O)Nc1ccc(S(=O)(=O)N2CCCC2C(=O)O)cc1 (centres undefined) | -4.8% |
| C=CCN1[C@@H](Cc2ccccc2)COc2cccc(N3CCSCC3)c2S1(=O)=O | -1.03% |
| O=C(NCC1COc2ccccc2O1)c1ccc(NC(=O)c2cc(F)ccc2F)cc1 (centres undefined) | -1.61% |
| CCc1ccc(N(CC)c2ncnc3nc[nH]c23)cc1 | -3.78% |
| Cc1cc(C(=O)NN=C/C=C/c2ccco2)n[nH]1 | 3.3% |
| CN(CC(=O)Nc1cccc(F)c1)CC(=O)Nc1cccc([N+](=O)[O-])c1 | 21.2% (active) |
| Cc1[nH]c2ccccc2c1C(=O)CSCC(=O)O | 30.1% (active) |
| COc1ccc(-n2c(SCC(=O)Nc3ccccc3-c3ccccc3)nnc2-c2cccnc2)cc1 | 4.69% |
| C#CCCN([C@H](C(=O)OC)C(C)C)S(=O)(=O)c1ccc(F)cc1Br | 0.24% |
| CCOC(=O)C(=O)N(Cc1ccccc1)c1ccccc1C(=O)Nc1cc(OC)ccc1OC | -7.2% |
| Cc1ccnc(NS(=O)(=O)c2ccc(NC(=O)c3ccc(S(=O)(=O)N4CCOCC4)cc3)cc2)n1 | 21% (active) |
| Cc1ccc(S(=O)(=O)N2CCC(C(=O)OCC(=O)N(C)c3ccccc3)CC2)cc1C | -1.79% |
| COc1ccc([C@H]2OC(=O)C[C@H]2C(=O)N2CCN(c3ccccc3F)CC2)cc1OC | -5.68% |
| Cc1c[nH]c2cccc(-c3ccc(Cl)cc3)c12 | 4.94% |
| CCOC(=O)[C@]12CCCCC/C=C\1N(Cc1ccc(OC)cc1)C(=O)[C@H]2CC(=O)NCCCN1CCCC1=O | 4.21% |
| C/C(=N\NC(=O)CNc1cccc2ccccc12)c1ccc(Br)s1 | -5.3% |
| COC(=O)C[C@@H]1CC[C@H]2[C@@H](COc3ccc(NS(=O)(=O)CC(F)(F)F)cc3C(=O)N2C)O1 | 8.2% |
| O=C(Nc1cccc(Cl)c1)OC1CC2CC1[C@H]1CCCCN1[C@H]2Cc1ccccc1 (some centres undefined) | -4.13% |
| c1coc(CCNc2ncnc3ccc(-c4ccc5c(c4)OCO5)cc23)c1 | -15.4% |
| CCn1c(=S)[nH]c2cc(S(=O)(=O)N3CCOCC3)ccc21 | -1% |
| Cc1cc(C)n2ncc(C(=O)Nc3ccc4c(c3)OCCO4)c2n1 | 13.6% |

From PubChem BioAssay AID1053197 (The Scripps Research Institute Molecular Screening Center, 2014)
